G9a block: G9a (human) methyltransferase inhibition; Potency, µM (top dose mostly 102 µM), inactives show at the top dose activity, negative = inhibition, usual class: inhibitors; G9a H3K9 monomethylation, AlphaScreen, 2 h; Q96KQ7; 8.8% of 350,000 active; also: % is scaled to controls: 0 for no effect and ±100 for the full control effect; nearly all actives have a fitted effect of over 75% in size
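G9a (20 nM) was preincubated 15 min with compound, then reacted 2 h at room temperature with 500 nM biotin-H3K9 peptide and 20 µM SAM. Monomethyl-H3K9 detected by AlphaScreen using anti-H3K9me1 antibody.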
JMJD2A Tudor inh: inhibitors of human JMJD2A Tudor domain | O75164 | AlphaScreen JMJD2A-Tudor / H3K4me3 peptide binding | Potency, µM (doses to about 114 µM), for inactives: at the highest dose activity change, negative = inhibition, usual class: inhibitors | 4.4% of 390,000 active | AID 504339; also: % is scaled to controls: 0 for no effect and ±100 for the full control effect; nearly all actives have a fitted effect of over 50% in size
GLS inhibitor: glutaminase GLS (human) inhibition; AID 624170; Potency, µM (top dose mostly 45.5 µM), for the others: top-dose activity change, negative = inhibition, most hits filed as inhibitors; O94925; GLS enzymatic activity, qHTS titration; 0.21% of 410,000 active; also: % is scaled to controls: 0 for no effect and ±100 for the full control effect
Target sequence (O94925 whole entry, looked up): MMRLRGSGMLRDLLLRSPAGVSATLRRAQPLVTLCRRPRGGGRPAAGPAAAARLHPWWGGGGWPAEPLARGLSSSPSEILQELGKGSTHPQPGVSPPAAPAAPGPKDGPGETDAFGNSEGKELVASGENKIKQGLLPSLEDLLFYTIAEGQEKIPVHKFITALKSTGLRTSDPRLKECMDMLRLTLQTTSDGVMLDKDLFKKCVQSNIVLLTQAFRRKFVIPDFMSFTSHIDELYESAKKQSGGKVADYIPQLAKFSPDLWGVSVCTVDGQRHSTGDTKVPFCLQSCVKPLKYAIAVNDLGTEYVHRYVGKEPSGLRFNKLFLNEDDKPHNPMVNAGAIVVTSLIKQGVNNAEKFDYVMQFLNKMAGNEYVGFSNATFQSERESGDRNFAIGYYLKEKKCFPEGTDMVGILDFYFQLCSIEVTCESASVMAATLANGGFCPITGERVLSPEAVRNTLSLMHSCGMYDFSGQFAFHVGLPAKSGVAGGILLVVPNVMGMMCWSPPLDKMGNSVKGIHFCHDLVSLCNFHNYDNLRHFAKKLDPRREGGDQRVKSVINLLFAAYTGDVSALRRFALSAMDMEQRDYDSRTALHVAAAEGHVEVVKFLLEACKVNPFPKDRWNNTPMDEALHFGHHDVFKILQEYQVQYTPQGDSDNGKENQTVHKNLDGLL
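hKGA; 45 mM KH2PO4 pH 8.2 + 0.02% Tween-20; cpd via pin tool; 1 mM Gln soln; GluOx/HRP/Amplex Red; RT 30 min; fluor. t0 & final.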
HP1b chromo inh: blocks HP1-beta chromodomain binding to methylated histone tails | AlphaScreen HP1-beta / biotin-H3K9me3 peptide binding | Potency, µM (series often up to 114 µM), for inactives: at the highest dose activity change, negative = inhibition, hits mostly inhibitors | 0.56% of 390,000 active | AID 540317; also: nearly all actives have a fitted effect of over 70% in size
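HP1-beta protein (50 nM final) preincubated 30 min at room temperature with biotinylated H3(1-18)K9me3 peptide (50 nM) in PBS pH 7.4, 0.01% Tween-20, then compound added for 30 min. AlphaScreen streptavidin donor/nickel chelate acceptor beads (10 ug/mL final), 30 min dark, luminescence read.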
BAZ2B block: inhibitors of human BAZ2B bromodomain. AlphaScreen BAZ2B-H3K14Ac peptide displacement. Q9UIF8. Potency, µM (top dose mostly 114 µM), for inactives: top-dose activity change, negative = inhibition, most hits filed as inhibitors. 4.4% of 360,000 active; also: % is scaled to controls: 0 for no effect and ±100 for the full control effect; nearly all actives have a fitted effect of over 60% in size
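BAZ2B (50 nM) with biotin-H3(5-23)K14Ac peptide (50 nM) in PBS pH 7.4, 0.01% Tween-20, preformed 30 min, then compound 30 min at room temperature; top concentration 110uM. AlphaScreen streptavidin donor/nickel chelate acceptor beads (10 ug/mL final), 20 min dark, signal read.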
* marks the source's active call; other numbers are inactive results; ? = inconclusive; . = no result given; [ ] = dose if it differs, or a comment. A selection: hits, their analogues and other compounds. The true share with any hit is near 10%. Calls follow the shape of the dose curve; as a rule, active = well fitted curve in the direction sought with a large enough effect; inconclusive = small, poorly fitted or top-dose-only effect, or another doubt; inactive = no such curve, though single readings can be large; an effect the other way counts as inactive or inconclusive. Potency is read from the fitted curve at half-maximal effect.

SMILES	G9a block	JMJD2A Tudor inh	GLS inhibitor	HP1b chromo inh	BAZ2B block
CC(C)CNC(=O)C1CCN(CC2CCCCC2)CC1	.	79µM*	-3%	-29%	-4%[57.1 µM]
CCOC(=O)c1cc(C)n(-c2ccccc2)c1C	4%	-29%	0%	1%	79µM*
COc1cc(/C=C/c2[nH]c(=O)[nH]c(=O)c2[N+](=O)[O-])cc([N+](=O)[O-])c1O	45µM*	?	?	-8%	56µM*
COc1ccc(-n2nc(C(=O)NCC(=O)N3CCN(c4ccccc4OC)CC3)c3ccccc3c2=O)cc1OC	9%	-19%	0%	8%	-13%
CN1CCN(CC(=O)N2c3ccccc3C(C)(c3ccccc3)CC2(C)C)CC1 (centres undefined)	12%[12.7 µM]	-24%	6%	25%	3%
Cc1cc2c(cc(C(=O)OC(C(=O)NCC3CCCO3)C(C)C)n2C)o1 (centres undefined)	-9%	-30%	2%	-9%	-12%
CCN1C(=O)/C(=C\c2ccc3c(c2)OCO3)C(C(=O)OC)=C1C	50µM*	-34%[57.1 µM]	3%	?	?
CCN1CCN(CC(O)COc2ccc(C(C)=O)cc2)CC1 (centres undefined)	50µM*	-30%	-3%	52%	2%
O=C(Nc1ccc(N2CCCCC2)cc1)c1ccc([N+](=O)[O-])o1	40µM*	11µM*	0%	?	28µM*
COc1ccc(NC(=O)CCOc2ccccc2)c(OC)c1	-2%[59 µM]	0%	-17%	28%	7%
N/C(=N\N=C\c1ccc(O)c(O)c1)c1nonc1N	20%[59 µM]	-25%	26%	35%	45µM*
Cc1ccc(Sc2c(C)nn(-c3ccccc3)c2OC(=O)CC(C)C)cc1	8.9µM*	16%	4%	77%	7%
CS(=O)(=O)c1sc(C#N)c2c1C(=O)CC(c1ccccc1)C2 (centres undefined)	25µM*	-21%	3%	10%	-38%
CC(=O)N1CCCc2cc(S(=O)(=O)N3CCN(c4cccc(C(F)(F)F)c4)CC3)ccc21	-15%[59 µM]	-17%	1%	31%[57 µM]	-9%
O=C(/C=C/c1ccco1)NCc1ccco1	50µM*	-19%	5%	-18%	56µM*
CCOC(=O)C1=C(C)N(c2ccc(OC)cc2)C(=O)/C1=C\c1cccs1	-7%[59 µM]	-31%	-1%	-3%	?
O=c1c(C(c2ccc(Br)cc2)c2c(O)nc3n(c2=O)CCS3)c(O)nc2n1CCS2	?	-16%	14%	39%	-16%
O=C(Nc1ccccc1)c1cc(-c2ccccc2Cl)no1	42%	28µM*	1%	-2%	5%
Cc1cccc(Nc2nc(N3CCCCC3)nc(N3CCCCC3)n2)c1	-2%[59 µM]	7%	11%	28%	3%
C/C(=N/Nc1nc(-c2ccccc2)cc(-c2ccccc2)n1)c1ccc(N)cc1	11µM*	.	.	.	?
COc1ccc(OCc2ccc(-c3nc(C#N)c(N4CCN(c5cccc(Cl)c5)CC4)o3)o2)cc1	-28%[59 µM]	-17%	-6%	28%	-29%
c1cc[n+](CCC[n+]2ccccc2)cc1	11µM*	?	-19%	11%	0%
COc1ccc(C2=Nn3c(nnc3-c3ccco3)SC2)cc1	17%[59 µM]	-23%	0%	16%	-1%
Cc1cccc(C)c1N=Nc1c(C)cc(O)cc1C	35µM*	20µM*	-13%	?	18µM*
Nc1ccc(O)c2c1C(=O)c1ccccc1C2=O	7.1µM*	5.6µM*	7.9µM*	?	4µM*
SMILES	G9a block	JMJD2A Tudor inh	GLS inhibitor	HP1b chromo inh	BAZ2B block
S=C(Nc1ccccn1)Nc1ccccc1Cl	.	-6%[57.1 µM]	2%	30%	-5%
C#CCOCCOCCOCCNc1nc(N2CCN(C(=O)CCCCCCCCCCNC(=O)[C@H](CCCCN)n3cc(C)nn3)CC2)nc(N2CCN(C(=O)CCCCCCCCCCNC(=O)[C@@H]([C@H](C)CC)n3cc(CCCCCN)nn3)CC2)n1	7%[2.33 µM]	.	.	.	56µM*
COc1ccc(-n2cnc(=S)[nH]c2=S)cc1	.	-34%	17%	?	.
O=C(NC(=S)Nc1cc(Cl)ccc1N1CCOCC1)c1ccc(-c2cccc(Cl)c2)o1	13%[59 µM]	-16%	7%	7%	6%
Cc1ccc2cc(C(c3nnnn3Cc3ccccc3)N3CCc4ccccc43)c(=O)[nH]c2c1 (centres undefined)	9%[12.7 µM]	?	0%	-3%	?
CCn1c(CN2CCN(c3cccc(C)c3C)CC2)n[nH]c1=S	7.9µM*	-13%	0%	25%	-8%
CCCOc1ccc(C2CC(=O)Nc3cc(OC)c(OC)cc32)cc1 (centres undefined)	.	?	-10%	0%	-10%
CCOc1ccc(C(=O)N2CCN(c3ncccn3)CC2)cc1	.	-17%	-6%	20%	.
Cc1ccc(C(=O)/C=C/c2cn(CC(O)CN3CCCCCC3)c3ccccc23)cc1 (centres undefined)	?	50µM*	2%	-21%	?
C=CCn1c(-c2cccc3ccccc23)n[nH]c1=S	?	19%	.	18%	-33%
CCOC(=O)N1CCN(CC(O)COc2ccc(OC)cc2C(C)(C)C)CC1 (centres undefined)	-2%[59 µM]	-23%	7%	24%	?
OC(COc1ccc(C2C=CCC2)cc1)CN1CCCCC1 (centres undefined)	40µM*	-29%	-2%	-19%	-4%
Cc1ccc(CSCC(=O)Nc2ccc(N3CCOCC3)cc2N2CCOCC2)cc1	28µM*	-18%	9%	7%	-6%
Cc1ccc(-c2nn3c(C)nnc3s2)cc1NC(=O)c1ccc(OC(C)C)cc1	?	-16%	3%	35%	-16%
C=CCOc1ccccc1CN1CCC(Oc2ccc(C(=O)N3CCCCC3)cc2)CC1	94%	-15%	-4%	26%	1%
COc1ccc(-c2csc(CCN3N=C(C)CC3=O)n2)cc1	32µM*	?	?	2%	40µM*
CC1(C)Cc2c(C#N)c(NCC3CCCO3)nc(-c3ccco3)c2CO1 (centres undefined)	10µM*	41%	-2%	96%	11%
NC(=S)NN=C1c2ccccc2-c2ccccc21	-25%	50µM*	8%	?	?
Nc1ccc2nc(-c3cccc(-c4nc5ccc(N)cc5[nH]4)c3)[nH]c2c1	22µM*	-34%	-14%	-17%[57 µM]	?
CCN(CC)c1ccc(NC(=O)CNCc2ccccc2Cl)c(C)c1	35µM*	10µM*	32%	25µM*	18µM*
CN1CCN(c2nc3c(c(=O)[nH]c(=O)n3C)n2CCCSc2nnnn2-c2ccccc2)CC1	25µM*	-9%	-6%	24%	-16%
Cn1c(=S)c2[nH]c(SCC3CCCO3)nc2n(C)c1=O (centres undefined)	.	4.5µM*	16%	?	.
CCCS(=O)(=O)N1CCN(Cc2ccncc2)CC1	?	20µM*	-7%	?	35µM*
Cc1nc2ccccn2c(=O)c1NC(=O)c1cccc(F)c1	1%[59 µM]	-14%	-4%	17%[57 µM]	1%
